Bioassay records from PubChem BioAssay.
The list is not random: actives were taken first. Their share in the collection is about 10%.
HEK cytotox: kills HEK 293 cells | HEK 293 viability, ATP luminescence (CellTiter-Glo), 48-72 h | Potency, µM (titrated, usually from 115 µM), for the others: at the highest dose activity change, negative = cytotoxicity, actives largely listed as inhibitors | actives 6.6% (n = 94,000) | AID 1345083; further: nearly all actives have a fitted effect of over 60% in size
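CellTiter-Glo luminescence (cellular ATP) was read after 48 or 72 hr of compound exposure at 37 degree Celsius. Cells were HEK 293 plated at 250 cells/well.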
GPT2 inh: blocks human glutamate pyruvate transaminase 2 | Q8TD30 | Recombinant GPT2, coupled pyruvate oxidase/HRP Amplex Red fluorescence | Potency, µM (doses to about 57.7 µM), without a hit: at the highest dose activity change, negative = inhibition, most hits filed as inhibitors | actives 0.25% (n = 100,000) | AID 1671188; further: nearly all actives have a fitted effect of over 60% in size
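Fluorescence read-out: pyruvate from GPT2 turnover coupled to pyruvate oxidase, HRP and Amplex Red (0.2mM ThPP, 0.2U/mL PO and HRP, 50uM Amplex final). Substrates 250uM a-KG, 2mM L-alanine; enzyme 10ng/uL; 30 min RT.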
3T3 cytotox: cytotoxic compounds in NIH 3T3 cells | Potency, µM (top dose mostly 96.7 µM), inactives show top-dose activity change, negative = cytotoxicity, hits mostly inhibitors | actives 4.3% (n = 94,000) | NIH 3T3 viability, CellTiter-Glo ATP luminescence, 48-72 h; further: nearly all actives have a fitted effect of over 55% in size
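Cells were seeded at 400 per well, treated with pin-transferred compound, and kept 48 or 72 hr at 37 °C before CellTiter-Glo addition and luminescence imaging of cellular ATP.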
Luciferase inh: blocks purified firefly luciferase enzyme activity; AID 1347043; purified P. pyralis luciferase, luminescence, biochemical; Potency, µM (doses to about 115 µM), actives largely listed as inhibitors; actives 2.5% (n = 76,000); further: nearly all actives have a fitted effect of over 65% in size
Target sequence (P08659 whole entry, looked up): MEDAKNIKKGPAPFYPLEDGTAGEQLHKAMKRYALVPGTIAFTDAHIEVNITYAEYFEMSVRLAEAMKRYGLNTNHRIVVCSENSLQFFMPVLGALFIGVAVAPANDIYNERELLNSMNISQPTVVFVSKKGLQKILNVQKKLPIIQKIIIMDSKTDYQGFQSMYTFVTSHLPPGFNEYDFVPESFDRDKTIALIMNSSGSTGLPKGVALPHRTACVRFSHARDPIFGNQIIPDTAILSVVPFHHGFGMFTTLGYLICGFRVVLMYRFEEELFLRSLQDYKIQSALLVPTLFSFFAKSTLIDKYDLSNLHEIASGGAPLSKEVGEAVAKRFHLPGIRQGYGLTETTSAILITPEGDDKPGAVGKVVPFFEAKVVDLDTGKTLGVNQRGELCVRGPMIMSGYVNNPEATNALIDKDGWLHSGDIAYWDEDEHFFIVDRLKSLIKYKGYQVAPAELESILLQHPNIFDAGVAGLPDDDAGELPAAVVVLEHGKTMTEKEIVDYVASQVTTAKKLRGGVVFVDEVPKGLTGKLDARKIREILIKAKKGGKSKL
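Biochemical qHTS: compound (6-point titration) added to 10uM D-luciferin plus 10uM ATP in Tris acetate pH 7.5 buffer with Mg, Tween-20 and BSA, then purified enzyme at 10nM; light output imaged.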
hNpr1 antagonist: blocks ANP-stimulated signaling of human Npr1 receptor. P16066. HEK293 hNpr1 GloSensor cGMP, ANP-stimulated luminescence. Potency, µM (titrated, usually from 46.3 µM), for the others: at the highest dose activity change, negative = inhibition, hits mostly inhibitors. actives 1.6% (n = 76,000). AID 1347048; calls by dose curve; further: nearly all actives have a fitted effect of over 60% in size
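HEK293 cells stably expressing human Npr1 and cGMP GloSensor pGS-40F, loaded 2 h with 2% GloSensor reagent, given compound 30 min at room temperature. Luminescence read before and 20 min after 0.1 nM hNppA.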
The depositor's hits bear a star; i = inactive; u = inconclusive; x = no result given; ! = not confirmed by another sample; [ ] = another dose, or the depositor's remark. Unless noted, the call rests on the fitted dose curve; in most records, active means well fitted curve in the direction sought with a large enough effect; inconclusive means small, poorly fitted or top-dose-only effect, or another doubt; inactive means no such curve, though single readings can be large; an effect the other way counts as inactive or inconclusive. On the % scale 0 is the no-effect control and ±100 the full control effect; potency means the concentration at half of the fitted maximal effect.

SMILES | HEK cytotox | GPT2 inh | 3T3 cytotox | Luciferase inh | hNpr1 antagonist
Cc1cc(Cl)ccc1-c1ccccc1CN | u | i | 22.4µM* | x | x
CN(CCc1ccccn1)C(=O)c1ccc(N2CC3CC(C2)[C@H]2CCCC(=O)N2C3)nc1 (some centres not stated) | -0.9% | 3.4% | i | i | 7.4%
Cc1nc(C)c(C(=O)N2CC(Oc3ccc(-c4noc(-c5ccccc5)n4)cc3)C2)s1 | -17.2% | i | -11.6% | u | u
Cc1nn(-c2ccccc2)c2c1C(C)N(C1CCCN([S+](=O)([O-])C(C)C)C1)C2=O (configuration not stated) | u | x | -26.5% | x | x
COC(=O)CNC(=O)c1nc(-c2ccc(Cl)nc2)c2ccccn12 | 3.0% | -6.6% | u | x | x
c1ccc(NCC2CN(Cc3ccccn3)CC23CN(c2ccccc2)C3)cc1 (configuration not stated) | 79.4µM* | -20.6%[88.5 µM] | u | i | -0.8%[70.6 µM]
Cc1ccc(NC(=O)C2CCc3nnc(CN[S+](=O)([O-])c4ccccc4Cl)n32)cc1 (configuration not stated) | -7.8% | i | u | x | x
Cc1nnc(-c2cc(-c3ccccc3Oc3ccccc3)ccn2)n1CCN1CCOCC1 | u | u | u | i | 5.0%
CN(C)c1cccc(Nc2cc3c(cn2)CN(Cc2ccccc2)CCN3)c1 | 28.2µM* | -15.7%[88.5 µM] | 44.7µM* | 22.4µM* | u
CNC(=O)c1cccc(-c2cnc3[nH]cc(CC(=O)N4CCC(OC)CC4)c3c2)c1 | -23.7%[172 µM] | i | 89.1µM* | u | 2.4%[70.6 µM]
Cc1onc(C(=O)N2CCC(CCOc3ccc(F)cc3)C2)c1Cn1cc(Cl)cn1 (configuration not stated) | u | i | 44.7µM* | i | u
CC(=O)N1CCN(c2cc(-c3noc([C@@H]4CCCN4Cc4ccc(C(F)(F)F)cc4)n3)ccn2)CC1 | 28.2µM* | -7.3% | -35.3% | i | -15.0%
COc1cc(NC(=O)CCN2CCCCCC2=O)ccc1NC(=O)C(C)(C)C | -0.2% | -3.7% | -25.7% | i | 9.6%
Cc1ccccc1N(C)C1CN(Cc2ccccc2)C1 | u | u | 89.1µM* | i | -7.6%[70.6 µM]
CC(=O)Nc1nc2c(s1)C[C@@H]1[C@](C)(CO)[C@H](O)CC[C@@]1(C)[C@@H]2CC(=O)NC1CC1 | -10.8%[172 µM] | u | -18.4%[138 µM] | i | -2.8%[70.6 µM]
CC(C)c1ccc(CNC(=O)c2cc3n(n2)CC(c2ccc4c(c2)OCO4)OC3)cc1 (configuration not stated) | 39.8µM* | -9.4% | u | i | -18.7%
Cc1ccncc1-c1c(C)nn2c1N(Cc1cccc(OC(F)(F)F)c1)CCC2 | 31.6µM* | -10.8%[88.5 µM] | u | i | u
CN1C(=O)C2(CCN(Cc3cccc4ccccc34)C2)c2ccccc21 (configuration not stated) | 28.2µM* | i | u | i | -6.5%[70.6 µM]
CC(C)c1nc(-c2ccc(OC3CCN(C(=O)Cc4ccccc4F)C3)cc2)no1 (configuration not stated) | 35.5µM* | 1.4% | u | x | x
CN1C(=O)CCC2(CNC(=O)c3cccc4nccnc34)CCCC=C12 (configuration not stated) | 79.4µM* | i | u | i | 2.8%
Cc1cnc(CC2CCN(C(=O)C(C)c3ccccc3)CC2)n1Cc1ccc(F)cc1 (configuration not stated) | 35.5µM* | -13.2% | u | i | -3.0%
O=C(Cc1ccc(F)cc1)NCCNC(=O)c1ccc(-c2cccc(C(F)(F)F)c2)cc1 | u | x | -18.6% | x | x
Cc1ccc(C(=O)N2CCCN(c3ccc4nnc(C)n4n3)CC2)cc1 | -0.2% | x | -23.6% | x | x
COc1cc2c(cc1OC)CN(c1cc(C3CC(O)C3)ncn1)CC2 (configuration not stated) | u | 1.0% | u | u | u
O=C(NCC1CCN(c2cc(-c3ccccc3)[nH]n2)CC1)c1n[nH]c2c1CCCC2 | u | u | 31.6µM* | u | u
COc1ccc(NC(=O)Cn2c(-c3ccc(F)cc3)nc(C)cc2=O)cc1OC | u | i | u | i | -10.6%
c1ccc(Cn2cc(CN3CCCOCC3)c(-c3cc4ccccc4o3)n2)cc1 | u | i | u | 35.5µM* | 1.4%
